# Laboratory results published in PubChem BioAssay (NCATS).
# Records with an inconclusive call do not appear. Active and inactive are the calls of the source. Unless noted, calls come from the whole dose curve; as a rule, active = well fitted curve in either direction with a large enough effect (not every such curve was filed as active); inconclusive = small, poorly fitted or top-dose-only effect, or another doubt; inactive = flat fitted curve, though single readings scatter.
# Key:
# [1] = molecular target: Lysosomal acid glucosylceramidase (Homo sapiens) (UniProt P04062); assay: Glucocerebrosidase-p2 (AID 348; in the data active = potency below about 10 µM; note: potency is the fitted concentration of half-maximal effect); conditions: purified GBA, blue fluorogenic substrate, 40 min
# Procedure, shortened: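 Normal human glucocerebrosidase (0.2 nM) with blue fluorogenic substrate (80 uM final) in citrate/phosphate pH 5.9 with 10mM sodium taurocholate, 0.01% tween-20; 40 min RT, NaOH/glycine stop; fluorescence Ex 365/Em 440; AC50 from a titration from 0.6 nM upwards.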
# [2] = AP1 Signaling Pathway (AID 357); conditions: ME-180 AP-1-bla reporter, EGF-induced, beta-lactamase ratio, 5 h; at 7.69 µM (top of the series) unless noted;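 note: ME-180 reporter cells stimulated with EGF at its EC50 level; % is set by controls: 0 for no effect and ±100 for the full control effect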
# Procedure, shortened: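 Read-out was the 460nm/530nm emission ratio (excitation 405nm) after CCF4 loading for 2.5 hours at room temperature. Cells carried an AP-1-driven beta-lactamase reporter, were stimulated with EC50 EGF plus compound for 5 hours, and AC50 values came from titrations.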
# [3] = molecular target: Cytochrome P450 1A2 (Homo sapiens) (UniProt P05177); assay: p450-cyp1a2 (AID 410; calls by dose curve; note: potency is the fitted concentration of half-maximal effect;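 for activity change, negative = inhibition: -100% = full effect of reference inhibitor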); conditions: recombinant CYP1A2, luciferin-ME demethylation, luminescence; series mostly up to 57 µM
# Procedure, shortened: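 Luminescent demethylation readout: Luciferin-ME (100uM, equal to Km) turned over by 20nM CYP1A2 for 60 min at room temperature after NADPH regeneration addition, following 10 min compound preincubation. Normalization used 57 uM furafylline as full inhibition.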
# [4] = Stat Signaling Pathway (AID 446); conditions: ME-180 (cervical carcinoma) SIE beta-lactamase reporter, IL-6 stimulated, 5 h; at 7.69 µM (top of the series) unless noted;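 note: ME-180 cervical cancer cells given 40 pM IL-6 alongside compound; SIE-controlled beta-lactamase reporter measured as 460/530 nm FRET emission ratio; % is set by controls: 0 for no effect and ±100 for the full control effect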
# Procedure, shortened: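 Emission at 460 and 530 nm (excitation 405 nm) reports SIE-controlled beta-lactamase in ME-180 cells. Cells received compound with 40 pM IL-6 for 5 hrs at 37 C; data scaled between 300 pM IL-6 and 125 nM JAK-inhibitor controls.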
# [5] = molecular target: Glucocorticoid receptor (Homo sapiens) (UniProt P04150); assay: GR-EFC Redistribution (AID 451; calls by dose curve; note: potency is the fitted concentration of half-maximal effect); conditions: CHO-K1 GR-EFC translocation, beta-gal luminescence, 2 h
# Procedure, shortened: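 CHO-K1 cells stably expressing nuclear-localized β-gal enzyme acceptor and GR fused C-terminally to the enzyme donor fragment; ligand-driven nuclear translocation restores β-gal by complementation. Compounds titrated up to 46 uM final, 2 h at 37 °C; luminescence read.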
# [6] = molecular target: Mitogen-activated protein kinase 10 (Mus musculus) (UniProt Q61831); assay: JNK3 AlphaScreen Assay (AID 530); conditions: JNK3 lysate, c-Jun phosphorylation; series mostly up to 57.1 µM;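 note: kinase came from lysate of stimulated human HepG2 cells; signal reports phosphorylation of biotinylated GST-cJun 1-79 at Ser73 with 10 µM ATP; % is set by controls: 0 for no effect and ±100 for the full control effect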
# Procedure, shortened: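 Phosphorylation of biotinylated GST-cJun(1-79) at Ser73 is measured by AlphaScreen proximity luminescence. Enzyme is JNK3 in HepG2 lysates activated with interleukin-1beta and tumor necrosis factor alpha; ATP is 10 uM final.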
# [7] = molecular target: 3',5'-cyclic-AMP phosphodiesterase 4B (Homo sapiens) (UniProt Q07343); assay: qHTS Assay for Inhibitors of PDE-IV (AID 607; active = well fitted activation curve with a large enough effect in the main read-out, with a control signal flat, not every such curve was filed as active; note: % of control where 0% means no effect); conditions: HEK293 ACTOne CNG channel cells, membrane potential fluorescence; series mostly up to 22.9 µM
# Procedure, shortened: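 The readout is membrane depolarisation from a cAMP-sensing CNG channel, detected with a potential dye at ex 535/em 590. Cells were HEK293-derived (endogenous PDE-IV) at 1000 cells/well, titrated up to 22.9 uM final.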
# [8] = molecular target: Cytochrome P450 2C9 (Homo sapiens) (UniProt P11712); assay: qHTS Assay for Inhibitors and Substrates of Cytochrome P450 2C9 (AID 883; active = well fitted curve in the direction sought with a large enough effect; an effect the other way counts as inactive or inconclusive; note: nearly all actives have a fitted effect of over 60% in size; note: potency is the fitted concentration of half-maximal effect); conditions: recombinant CYP2C9, luciferin-H luminescence, 60 min; series mostly up to 57.1 µM
# Procedure, shortened: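 CYP2C9 deoxyluciferin hydroxylation, 37C, 60 min with NADPH regeneration; 10nM enzyme, 100uM Luciferin-H (KM). Glo detection reagent stopped reaction; luminescence normalized to sulphaphenazole (57uM) full inhibition.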
# [9] = molecular target: Cytochrome P450 3A4 (Homo sapiens) (UniProt P08684); assay: qHTS Assay for Activators of Cytochrome P450 3A4 (AID 885; active = well fitted curve in the direction sought with a large enough effect; an effect the other way counts as inactive or inconclusive; note: nearly all actives have a fitted effect of over 65% in size); conditions: recombinant CYP3A4, Luciferin-PPXE luminescence, 60 min; series mostly up to 57.1 µM
# Procedure, shortened: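 Activators are scored by enhanced luminescence from CYP3A4 conversion of luciferin-PPXE (25uM, equal to KM) to luciferin, after 60 min at RT with an NADPH-regenerating system.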
# [10] = qHTS Assay for Lipid Storage Modulators (AID 1519; calls by dose curve); conditions: Drosophila S3 cells, BODIPY lipid droplet/cell ratio, laser cytometry, cells loaded with oleic acid; for activity change, negative = inhibition: at 57.5 µM (top of the series)
# Procedure, shortened: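 Cells seeded at 5,000 per well were treated with compounds over a concentration series and loaded with oleic acid (400 uM, as added). Lipid droplet fluorescence (488 nm excitation, 500-530 nm channel) was read by laser-scanning cytometry and normalized to 20 uM Triacsin C.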
# [11] = Primary qHTS for small molecule stabilizers of the endoplasmic reticulum resident proteome: Secreted ER Calcium Modulated Protein (SERCaMP) assay (AID 1508630; active = well fitted curve in the direction sought with a large enough effect; an effect the other way counts as inactive or inconclusive; note: % is set by controls: 0 for no effect and ±100 for the full control effect); conditions: SH-SY5Y GLuc-SERCaMP (Gaussia luciferase released on ER calcium loss) secretion, thapsigargin, luminescence; series mostly up to 38.4 µM
# Procedure, shortened: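 The SH-SY5Y reporter protocol was run at 3 concentrations up to 38.3 uM (primary) or 11 concentrations (follow-up): 16 h compound, 100 nM thapsigargin for 4 h, then extracellular luciferase luminescence.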
# [12] = molecular target: Glucocorticoid receptor (Homo sapiens) (UniProt P04150); assay: GR-GFP Redistribution (AID 450;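 active = compounds whose dose series gives a full or clear partial fitted curve of increased nuclear translocation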; note: potency is the fitted concentration of half-maximal effect); conditions: U2OS GR-GFP nuclear translocation, laser cytometry, 2 h
# [13] = molecular target: Cytochrome P450 2D6 (Homo sapiens) (UniProt P10635); assay: qHTS Assay for Inhibitors and Substrates of Cytochrome P450 2D6 (AID 891; active = well fitted curve in the direction sought with a large enough effect; an effect the other way counts as inactive or inconclusive; note: potency is the fitted concentration of half-maximal effect; nearly all actives have a fitted effect of over 60% in size); conditions: recombinant CYP2D6, luciferin-ME EGE luminescence; series mostly up to 57.1 µM
# Procedure, shortened: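 Luminescent read-out of luciferin formed by 5 nM human CYP2D6 demethylating 30 uM Luciferin-ME EGE (Km level) over 60 min at room temperature after NADPH regeneration addition. Data normalized to full inhibition by 1.43 uM quinidine.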
# [14] = Confirmation and Secondary Assay for Modulators of Hemoglobin Beta Chain Splicing at IVS2 654 locus (AID 910; active = well fitted curve in the direction sought with a large enough effect; an effect the other way counts as inactive or inconclusive;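 note: per-well total GFP intensity by laser scanning cytometry after 2-day treatment; % of control where 0% means no effect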); conditions: HeLa EGFP-654 splicing reporter, GFP fluorescence, 48 h; series mostly up to 38.3 µM
# Procedure, shortened: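 HeLa cells stably carrying EGFP interrupted by mutant beta-globin IVS2-654 intron (CMV-driven) were treated with compound for 2 days at 37C; corrected splicing was scored as total peak GFP intensity per well (488 nm excitation, 500-520 nm emission).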
# [15] = Confirmation and Secondary Assay for Modulators of Hemoglobin Beta Chain Splicing at IVS2 705 locus (AID 930; active = well fitted curve in the direction sought with a large enough effect; an effect the other way counts as inactive or inconclusive;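 note: HeLa cells stably expressing the EGFP-705 splicing reporter; GFP fluorescence per well restored by corrected splicing of the IVS2-705 intron in EGFP; % of control where 0% means no effect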); conditions: HeLa EGFP-705 splicing reporter, GFP fluorescence, 48 h; series mostly up to 38.3 µM
# Procedure, shortened: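 Stable HeLa line with EGFP disrupted by mutant beta-globin intron 2 (705). Overnight attachment, then 2 days of compound at 37C, 5% CO2. Signal: peak GFP intensity summed over objects 5-250 µm.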
# [16] = molecular target: Ubiquitin carboxyl-terminal hydrolase 1 (Homo sapiens) (UniProt O94782); assay: Inhibitors of USP1/UAF1: Pilot qHTS (AID 504865; active = well fitted curve in the direction sought with a large enough effect; an effect the other way counts as inactive or inconclusive;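 note: rhodamine fluorescence freed from ubiquitin-rhodamine substrate followed over time; top concentration of the series differs between compounds; % is set by controls: 0 for no effect and ±100 for the full control effect; nearly all actives have a fitted effect of over 35% in size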); conditions: purified USP1/UAF1, Ub-rhodamine cleavage fluorescence; series mostly up to 54.9 µM
# Procedure, shortened: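 USP1/UAF1 complex at 1 nM preincubated 15 min at room temperature with compound, then Ub-Rho substrate added at 150 nM final. Fluorescence (480/540 nm) read kinetically in 50 mM HEPES pH 7.8, 0.5 mM EDTA, 1 mM TCEP, 0.1 mg/ml BSA, 0.01% Tween-20.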
# [17] = molecular target: Cytochrome P450 3A4 (Homo sapiens) (UniProt P08684); assay: qHTS Assay for Inhibitors and Substrates of Cytochrome P450 3A4 (AID 884; active = well fitted curve in the direction sought with a large enough effect; an effect the other way counts as inactive or inconclusive; note: potency is the fitted concentration of half-maximal effect; nearly all actives have a fitted effect of over 50% in size); conditions: recombinant CYP3A4, Luciferin-PPXE luminescence; series mostly up to 57.1 µM
# Procedure, shortened: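 Luminescent readout of luciferin produced by CYP3A4 (20 nM) dealkylation of Luciferin-PPXE, 25 uM (its KM). NADPH-driven reaction ran 60 min at RT after 10 min compound preincubation; data scaled to 57 uM ketoconazole as 100% inhibition.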
# [18] = molecular target: Cytochrome P450 2C19 (Homo sapiens) (UniProt P33261); assay: qHTS Assay for Inhibitors and Substrates of Cytochrome P450 2C19 (AID 899; active = well fitted curve in the direction sought with a large enough effect; an effect the other way counts as inactive or inconclusive; note: potency is the fitted concentration of half-maximal effect; nearly all actives have a fitted effect of over 60% in size); conditions: recombinant CYP2C19, luciferin-H EGE luminescence; series mostly up to 57.1 µM
# Procedure, shortened: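 In 50mM KPO4, the reaction held 5nM enzyme and KM-level (10uM) Luciferin-H EGE; it ran 60 min at 37C after NADPH regeneration and a 10 min compound preincubation. Luminescence values were scaled to 57uM ketoconazole as complete inhibition.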
# [19] = measured here: cell count channel max response
# [20] = measured here: lipid channel max response
# Cytochrome P450 1A2 (Homo sapiens), sequence (P05177 whole entry, looked up): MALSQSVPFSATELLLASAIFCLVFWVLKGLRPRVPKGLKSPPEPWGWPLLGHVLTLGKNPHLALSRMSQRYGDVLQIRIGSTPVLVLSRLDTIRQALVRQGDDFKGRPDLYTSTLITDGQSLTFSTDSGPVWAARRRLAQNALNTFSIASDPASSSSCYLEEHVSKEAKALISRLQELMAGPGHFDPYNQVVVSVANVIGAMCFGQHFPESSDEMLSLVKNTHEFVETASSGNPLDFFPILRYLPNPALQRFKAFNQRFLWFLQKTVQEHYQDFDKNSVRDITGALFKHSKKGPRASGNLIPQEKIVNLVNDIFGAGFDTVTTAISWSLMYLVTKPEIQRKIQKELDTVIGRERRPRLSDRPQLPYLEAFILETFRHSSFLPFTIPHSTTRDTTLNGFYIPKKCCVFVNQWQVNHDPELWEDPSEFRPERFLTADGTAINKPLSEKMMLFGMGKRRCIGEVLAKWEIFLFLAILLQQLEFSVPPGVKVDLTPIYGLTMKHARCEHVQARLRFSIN
# Lysosomal acid glucosylceramidase (Homo sapiens), sequence (P04062 whole entry, looked up): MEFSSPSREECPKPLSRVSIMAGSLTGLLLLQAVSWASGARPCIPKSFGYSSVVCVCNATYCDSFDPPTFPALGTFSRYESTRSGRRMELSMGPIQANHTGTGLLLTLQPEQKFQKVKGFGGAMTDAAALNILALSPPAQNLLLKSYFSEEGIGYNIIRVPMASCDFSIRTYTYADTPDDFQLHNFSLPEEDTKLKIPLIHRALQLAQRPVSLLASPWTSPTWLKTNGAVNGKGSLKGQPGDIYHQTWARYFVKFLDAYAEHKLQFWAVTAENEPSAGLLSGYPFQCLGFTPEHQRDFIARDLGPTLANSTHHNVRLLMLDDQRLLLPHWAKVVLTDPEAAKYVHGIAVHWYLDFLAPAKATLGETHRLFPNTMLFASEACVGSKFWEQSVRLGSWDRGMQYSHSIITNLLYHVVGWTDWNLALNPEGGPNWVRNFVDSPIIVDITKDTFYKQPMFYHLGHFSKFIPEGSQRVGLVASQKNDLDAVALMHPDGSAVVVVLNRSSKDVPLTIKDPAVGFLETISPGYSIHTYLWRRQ
# Cytochrome P450 2C9 (Homo sapiens), sequence (P11712 whole entry, looked up): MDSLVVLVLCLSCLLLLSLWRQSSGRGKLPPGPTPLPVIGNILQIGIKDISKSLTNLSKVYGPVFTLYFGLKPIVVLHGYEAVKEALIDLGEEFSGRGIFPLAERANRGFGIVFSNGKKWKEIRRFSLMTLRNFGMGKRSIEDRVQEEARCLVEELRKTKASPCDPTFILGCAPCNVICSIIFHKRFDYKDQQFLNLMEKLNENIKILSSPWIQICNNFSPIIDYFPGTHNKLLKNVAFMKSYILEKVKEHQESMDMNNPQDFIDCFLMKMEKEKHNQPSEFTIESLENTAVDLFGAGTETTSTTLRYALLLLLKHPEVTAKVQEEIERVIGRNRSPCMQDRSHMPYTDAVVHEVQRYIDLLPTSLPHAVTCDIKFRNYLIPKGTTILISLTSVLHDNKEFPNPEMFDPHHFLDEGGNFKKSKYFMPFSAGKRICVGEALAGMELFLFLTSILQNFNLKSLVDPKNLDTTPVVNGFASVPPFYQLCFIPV
# 3',5'-cyclic-AMP phosphodiesterase 4B (Homo sapiens), sequence (Q07343 whole entry, looked up): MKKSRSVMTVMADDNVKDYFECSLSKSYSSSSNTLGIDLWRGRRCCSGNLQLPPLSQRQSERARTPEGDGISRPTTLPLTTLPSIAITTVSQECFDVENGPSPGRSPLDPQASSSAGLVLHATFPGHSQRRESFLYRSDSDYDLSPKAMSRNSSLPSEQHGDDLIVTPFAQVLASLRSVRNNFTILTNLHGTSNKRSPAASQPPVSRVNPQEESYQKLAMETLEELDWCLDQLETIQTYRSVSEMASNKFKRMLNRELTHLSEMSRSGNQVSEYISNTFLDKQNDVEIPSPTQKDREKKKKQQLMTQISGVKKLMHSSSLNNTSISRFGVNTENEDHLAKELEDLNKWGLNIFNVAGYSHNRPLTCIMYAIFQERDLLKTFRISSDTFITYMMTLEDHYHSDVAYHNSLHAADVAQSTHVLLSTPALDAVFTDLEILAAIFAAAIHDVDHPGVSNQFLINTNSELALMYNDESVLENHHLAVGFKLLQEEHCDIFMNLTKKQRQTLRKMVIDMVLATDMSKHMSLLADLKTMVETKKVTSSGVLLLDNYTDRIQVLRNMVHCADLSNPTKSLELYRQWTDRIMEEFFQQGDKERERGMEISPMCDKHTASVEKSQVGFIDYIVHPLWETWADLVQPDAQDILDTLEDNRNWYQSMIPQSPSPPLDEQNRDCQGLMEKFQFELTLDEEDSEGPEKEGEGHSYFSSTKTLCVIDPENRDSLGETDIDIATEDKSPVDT
# Cytochrome P450 3A4 (Homo sapiens), sequence (P08684 whole entry, looked up): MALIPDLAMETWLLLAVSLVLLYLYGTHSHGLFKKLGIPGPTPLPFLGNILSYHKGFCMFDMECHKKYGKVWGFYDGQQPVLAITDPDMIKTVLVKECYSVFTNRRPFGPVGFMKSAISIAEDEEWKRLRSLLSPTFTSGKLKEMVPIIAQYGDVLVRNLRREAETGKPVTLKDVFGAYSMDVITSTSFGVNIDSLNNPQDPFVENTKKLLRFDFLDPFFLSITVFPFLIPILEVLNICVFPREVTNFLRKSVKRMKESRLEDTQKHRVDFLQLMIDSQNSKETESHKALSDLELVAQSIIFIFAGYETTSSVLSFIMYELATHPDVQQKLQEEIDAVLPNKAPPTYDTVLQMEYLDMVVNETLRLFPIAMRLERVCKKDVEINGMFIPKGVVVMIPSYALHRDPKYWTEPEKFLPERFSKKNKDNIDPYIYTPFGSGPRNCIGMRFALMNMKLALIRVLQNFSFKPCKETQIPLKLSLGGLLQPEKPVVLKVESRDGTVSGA
# Glucocorticoid receptor (Homo sapiens), sequence (P04150 whole entry, looked up, the tested form may be a part): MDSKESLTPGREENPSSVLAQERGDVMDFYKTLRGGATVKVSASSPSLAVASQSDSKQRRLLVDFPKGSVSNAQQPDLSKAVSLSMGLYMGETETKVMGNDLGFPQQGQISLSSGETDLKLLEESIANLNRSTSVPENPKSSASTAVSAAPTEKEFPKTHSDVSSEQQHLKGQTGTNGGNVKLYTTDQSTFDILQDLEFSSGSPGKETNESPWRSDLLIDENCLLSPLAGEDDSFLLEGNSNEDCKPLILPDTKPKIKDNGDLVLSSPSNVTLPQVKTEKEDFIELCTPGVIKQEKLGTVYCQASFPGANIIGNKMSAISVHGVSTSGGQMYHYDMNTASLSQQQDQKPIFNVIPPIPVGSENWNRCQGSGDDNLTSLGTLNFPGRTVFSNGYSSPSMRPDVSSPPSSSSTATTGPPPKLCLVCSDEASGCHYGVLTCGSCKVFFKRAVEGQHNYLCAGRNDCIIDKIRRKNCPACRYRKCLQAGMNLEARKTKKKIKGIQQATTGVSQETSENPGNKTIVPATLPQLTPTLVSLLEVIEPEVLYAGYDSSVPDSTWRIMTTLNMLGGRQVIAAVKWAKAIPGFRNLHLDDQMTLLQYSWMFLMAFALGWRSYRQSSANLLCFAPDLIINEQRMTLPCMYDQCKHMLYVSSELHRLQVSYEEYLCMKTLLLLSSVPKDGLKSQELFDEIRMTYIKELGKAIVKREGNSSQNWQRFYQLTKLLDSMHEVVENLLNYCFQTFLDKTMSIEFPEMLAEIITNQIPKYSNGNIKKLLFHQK
# Cytochrome P450 2D6 (Homo sapiens), sequence (P10635 whole entry, looked up): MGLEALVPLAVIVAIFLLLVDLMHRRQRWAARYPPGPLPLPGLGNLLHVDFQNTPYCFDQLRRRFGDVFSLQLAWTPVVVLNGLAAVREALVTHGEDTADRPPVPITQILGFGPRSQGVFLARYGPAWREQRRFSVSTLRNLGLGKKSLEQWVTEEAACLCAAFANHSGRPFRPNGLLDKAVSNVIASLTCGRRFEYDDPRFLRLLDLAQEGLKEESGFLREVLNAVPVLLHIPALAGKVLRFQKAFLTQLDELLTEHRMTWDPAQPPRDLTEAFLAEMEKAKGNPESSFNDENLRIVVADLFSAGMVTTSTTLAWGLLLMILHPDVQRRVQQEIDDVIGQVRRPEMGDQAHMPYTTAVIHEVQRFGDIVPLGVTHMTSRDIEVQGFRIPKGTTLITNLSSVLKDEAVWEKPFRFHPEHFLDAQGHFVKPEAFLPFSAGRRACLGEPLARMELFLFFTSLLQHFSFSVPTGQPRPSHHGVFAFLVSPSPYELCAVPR
# Ubiquitin carboxyl-terminal hydrolase 1 (Homo sapiens), sequence (O94782 whole entry, looked up): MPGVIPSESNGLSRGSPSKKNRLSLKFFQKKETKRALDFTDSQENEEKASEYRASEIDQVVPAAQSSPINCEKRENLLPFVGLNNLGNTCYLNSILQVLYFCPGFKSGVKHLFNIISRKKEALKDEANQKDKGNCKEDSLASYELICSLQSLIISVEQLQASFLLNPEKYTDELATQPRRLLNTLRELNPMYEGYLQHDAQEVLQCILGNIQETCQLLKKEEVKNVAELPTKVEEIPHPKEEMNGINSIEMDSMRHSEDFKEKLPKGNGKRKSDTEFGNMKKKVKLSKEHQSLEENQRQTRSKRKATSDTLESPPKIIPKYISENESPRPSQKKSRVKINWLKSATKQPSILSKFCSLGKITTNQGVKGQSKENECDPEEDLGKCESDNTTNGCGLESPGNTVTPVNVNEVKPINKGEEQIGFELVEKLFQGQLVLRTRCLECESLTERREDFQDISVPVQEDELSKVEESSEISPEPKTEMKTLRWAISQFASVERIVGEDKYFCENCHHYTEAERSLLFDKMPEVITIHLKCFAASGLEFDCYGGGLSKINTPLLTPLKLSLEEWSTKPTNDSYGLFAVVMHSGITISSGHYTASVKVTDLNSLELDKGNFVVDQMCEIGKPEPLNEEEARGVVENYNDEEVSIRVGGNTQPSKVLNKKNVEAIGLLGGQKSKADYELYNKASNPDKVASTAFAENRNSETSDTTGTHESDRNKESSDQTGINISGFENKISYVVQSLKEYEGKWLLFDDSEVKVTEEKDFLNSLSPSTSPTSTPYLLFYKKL
SMILES,Potency [1],"activity change, negative = inhibition [2]",Potency [3],"activity, negative = inhibition [4]",Potency [5],Potency [6],Potency [7],Potency [8],Potency [9],"activity change, negative = inhibition [10]","max response [10, 19]","max response [10, 20]",outcome [11],Potency [12],Potency [13],Potency [14],outcome [15],Potency [16],Potency [17],Potency [18]
O=C(c1ccco1)N1CCC2(CCN(Cc3ccncc3)CC2)CC1,> 11.4 µM (inactive),1.28% (inactive),20 µM (active),-11.4% (inactive),> 46 µM (inactive),inactive,inactive,7.94 µM (active),inactive,6.5% (inactive),12.7%,20.5%,inactive,,,,,,,
COc1ccccc1-c1nc(NCCNC(C)=O)c2ccccc2n1,> 11.4 µM (inactive),-11.3% (inactive),15.8 µM (active),5.28% (inactive),> 46 µM (inactive),inactive,inactive,,,5.2% (inactive),8.82%,14.5%,inactive,> 46 µM (inactive),6.31 µM (active),inactive,inactive,inactive,,
COCC(=O)N1CCC2(CCN(Cc3ccccc3OC)CC2)CC1,> 11.4 µM (inactive),-3.62% (inactive),inactive,-4.34% (inactive),> 46 µM (inactive),inactive,inactive,,,-2.32% (inactive),-22.5%,-24%,inactive,,,,,,,
CN(C)c1ccc(-c2nc(NCc3cccnc3)c3ccccc3n2)cc1,9.34 µM (active),-8.92% (inactive),1.58 µM (active),19.7% (inactive),> 46 µM (inactive),inactive,inactive,,inactive,8.26% (inactive),-14.2%,-5.05%,inactive,> 46 µM (inactive),7.94 µM (active),inactive,inactive,inactive,2 µM (active),
O=C(c1cccc(F)c1)N1CCC2(CCCN(Cc3ccccc3)C2)CC1,> 11.4 µM (inactive),1.11% (inactive),inactive,-5.98% (inactive),> 46 µM (inactive),inactive,inactive,,,-8.15% (inactive),20.2%,12%,inactive,,,,,,,
CC(C)CN1CC2(CCN(C(=O)c3cccc(F)c3)CC2)C1,> 11.4 µM (inactive),10.2% (inactive),inactive,-19.8% (inactive),> 46 µM (inactive),inactive,inactive,,,2.36% (inactive),11.5%,16.2%,inactive,,,,,,,
N#Cc1cccc(NC(=O)N2CCCC3(CCN(C(=O)c4ccco4)CC3)C2)c1,> 11.4 µM (inactive),-14.7% (inactive),15.8 µM (active),-1.77% (inactive),> 46 µM (inactive),inactive,inactive,3.98 µM (active),inactive,7.75% (inactive),5.8%,16.6%,inactive,,,,,,5.01 µM (active),
Cn1cccc1C(=O)N1CCC2(CC1)CN(c1ccncc1)C2,> 11.4 µM (inactive),-6.05% (inactive),inactive,-3.69% (inactive),> 46 µM (inactive),inactive,inactive,5.01 µM (active),,2.57% (inactive),0.464%,4.51%,inactive,,,,,,,1.26 µM (active)
COc1ccccc1CN1CCC2(CC1)CCN(C(=O)c1ccco1)CC2,> 11.4 µM (inactive),-17.3% (inactive),inactive,-4.26% (inactive),> 46 µM (inactive),inactive,inactive,,,3.05% (inactive),1.79%,7.5%,inactive,,,,,,,
O=C(c1cccc(F)c1)N1CCC2(CCN(Cc3ccncc3)CC2)CC1,> 11.4 µM (inactive),-25.9% (inactive),12.6 µM (active),-0.6% (inactive),> 46 µM (inactive),inactive,inactive,2.51 µM (active),inactive,2.27% (inactive),4.86%,11.8%,inactive,,,,,,,
COCC(=O)N1CCC2(CCCN(Cc3ccccc3OC)C2)CC1,> 11.4 µM (inactive),-2.02% (inactive),inactive,10.7% (inactive),> 46 µM (inactive),inactive,inactive,,,-6.35% (inactive),2.52%,0.269%,inactive,,,,,,,
COCC(=O)N1CCC2(CCCN(Cc3ccccc3)C2)CC1,> 11.4 µM (inactive),-19.3% (inactive),inactive,0.327% (inactive),> 46 µM (inactive),inactive,inactive,,,2.23% (inactive),22.3%,27.9%,inactive,,,,,,,
O=C(Nc1cccc(F)c1)N1CC2(CCN(C(=O)c3cc(C(F)(F)F)cc(C(F)(F)F)c3)CC2)C1,> 11.4 µM (inactive),-25.3% (inactive),inactive,-22% (inactive),> 46 µM (inactive),inactive,inactive,inactive,inactive,7.3% (inactive),16.9%,27.5%,inactive,,,,,,,
CC(C)CN1CCC2(CC1)CCN(C(=O)c1cc(C(F)(F)F)cc(C(F)(F)F)c1)CC2,> 11.4 µM (inactive),3.4% (inactive),inactive,0.414% (inactive),> 46 µM (inactive),inactive,inactive,,,-2.84% (inactive),-18.2%,-17.3%,inactive,,,,,,,
